The panel holds about 79,000 compounds, 15% with a hit somewhere; the sample as a whole holds those more often. Activity calls are given as the source filed them. No stated cut-off is given here; in the data, active means growth inhibition above about 70%; inactive means the rest.
Tests used:
[1] = NCI Yeast Anticancer Drug Screen. Data for the rad52 strain (AID 147);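 further: 0% = growth of vehicle-treated control cultures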; settings: S. cerevisiae rad52 mutant growth inhibition, stronger effect = higher value
In short: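 Genetically altered yeast (DNA damage repair defect) treated with compound; inhibition calculated relative to vehicle.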

[2] = NCI Yeast Anticancer Drug Screen. Data for the wt1 strain (AID 149);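 further: 0% = growth of vehicle-treated wt1 cultures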; settings: S. cerevisiae wt1 strain (SPY 50644) growth inhibition, stronger effect = higher value
In short: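 wt1 strain grown with compound or vehicle; inhibition taken from the growth difference.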

[3] = NCI Yeast Anticancer Drug Screen. Data for the rad50EPP+ strain (AID 151);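 further: 0% = growth of vehicle-treated control cultures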; settings: S. cerevisiae rad50 mutant strain, stronger effect = higher value
In short: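 Strain rad50EPP+; compound exposure; % growth inhibition vs vehicle.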

[4] = NCI Yeast Anticancer Drug Screen. Data for the rad50 strain (AID 155);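 further: 0% = growth of vehicle-only cultures of the same strain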; settings: S. cerevisiae rad50 strain growth inhibition, stronger effect = higher value
In short: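 DNA repair mutant yeast, compound exposure, growth read-out; inhibition is taken relative to vehicle.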

[5] = NCI Yeast Anticancer Drug Screen. Data for the mec2-1 strain (AID 157); settings: S. cerevisiae mec2-1 strain, stronger effect = higher value
In short: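 Cells of the genetically defined mec2-1 yeast strain are incubated with test compound. Inhibition of growth is calculated against vehicle-treated controls.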

[6] = NCI Yeast Anticancer Drug Screen. Data for the rad14 strain (AID 159);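 further: 0% = growth of vehicle-treated control cultures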; settings: S. cerevisiae rad14 strain growth inhibition, stronger effect = higher value
In short: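 DNA repair-defective yeast, compound-exposed; % growth inhibition derived by comparison with vehicle-treated controls.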

[7] = NCI Yeast Anticancer Drug Screen. Data for the sgs1 mgt1 strain (AID 161);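 further: 0% = growth of cultures given vehicle only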; settings: S. cerevisiae sgs1 mgt1 strain, stronger effect = higher value
In short: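 Genetically altered yeast, compound exposure, growth inhibition relative to vehicle.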

[8] = NCI Yeast Anticancer Drug Screen. Data for the CLN2oe strain (AID 163);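 further: 0% = growth of vehicle-only control cultures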; settings: S. cerevisiae CLN2oe strain, stronger effect = higher value
In short: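 Strain altered in cell-cycle control, incubated with compound; growth compared to solvent-treated controls.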

[9] = NCI Yeast Anticancer Drug Screen. Data for the cln2 rad14 strain (AID 165);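 further: 0% = growth equal to vehicle treated cultures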; settings: S. cerevisiae cln2 rad14 strain, stronger effect = higher value
In short: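 The screen exposed genetically defined yeast (cln2 rad14) to test compounds and scored growth inhibition relative to vehicle-treated controls.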

[10] = NCI Yeast Anticancer Drug Screen. Data for the bub3 strain (AID 167); settings: S. cerevisiae bub3 mutant strain, stronger effect = higher value
In short: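 In this screen, a yeast mutant lacking normal mitotic checkpoint function is challenged with compound. Relative growth versus vehicle gives the inhibition value.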

[11] = NCI Yeast Anticancer Drug Screen. Data for the wt2 strain (AID 169);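 further: 0% = growth of vehicle-treated yeast cultures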; settings: S. cerevisiae wt2 strain growth inhibition, stronger effect = higher value
In short: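 Steps: yeast strain treated with compound; growth recorded; inhibition calculated relative to cultures given vehicle alone.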

[12] = NCI Yeast Anticancer Drug Screen. Data for the mlh1 strain (AID 171);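 further: 0% = growth of vehicle-treated control cultures of the same strain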; settings: S. cerevisiae mlh1 strain growth inhibition, stronger effect = higher value
In short: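 Yeast screen: mutant strain plus compound, growth scored against vehicle control wells.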

[13] = NCI Yeast Anticancer Drug Screen. Data for the sgs1 strain (AID 173);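 further: 0% = growth of vehicle-only control cultures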; settings: S. cerevisiae sgs1 mutant, stronger effect = higher value
In short: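 Inhibition of yeast growth served as the measure. The mutant strain was treated with each compound, and growth was normalised to cultures receiving vehicle alone.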

[14] = NCI Yeast Anticancer Drug Screen. Data for the mlh1 rad18 strain (AID 175); settings: S. cerevisiae mlh1 rad18 strain growth inhibition, stronger effect = higher value
In short: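 Compound-treated yeast growth, normalised to vehicle controls. Strain bears defined DNA repair mutations.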

[15] = NCI Yeast Anticancer Drug Screen. Data for the rad18 strain (AID 177); settings: S. cerevisiae rad18 mutant growth inhibition, stronger effect = higher value
In short: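 Inhibition values reflect reduced yeast growth compared with vehicle-treated controls, using a strain engineered with a DNA damage repair defect.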

[16] = at 5.0 µM (retest, dose inferred, filed as 0.5)
[17] = at 50.0 µM (retest, dose inferred, filed as 5.0)

Measured: growth inhibition

O=c1[nH]cc(F)c(=O)[nH]1
active: [1]; at 33.0 µM 71% | [1]; at 100.0 µM 88% | [3]; at 11.0 µM 73% | [3]; at 33.0 µM 92% | [3]; at 100.0 µM 96% | [4]; at 33.0 µM 77% | [4]; [17] 89% | [4]; at 50.0 µM 93.2% | [4]; at 100.0 µM 91% | [5]; [17] 96% | [6]; at 100.0 µM 77% | [7]; [17] 95% | [9]; [17] 73% | [10]; [17] 81% | [11]; at 33.0 µM 86% | [11]; at 100.0 µM 95% | [12]; at 33.0 µM 72% | [12]; at 100.0 µM 93% | [13]; at 11.0 µM 79% | [13]; at 33.0 µM 92% | [13]; at 100.0 µM 96% | [14]; [17] 86% | [14]; at 50.0 µM 89.2% | [15]; at 100.0 µM 86%
inactive: [1]; at 1.2 µM 2% | [1]; at 3.7 µM 14% | [1]; at 11.0 µM 39% | [2]; at 1.2 µM -1% | [2]; at 3.7 µM -1% | [2]; at 11.0 µM 9% | [2]; at 33.0 µM 34% | [2]; at 100.0 µM 64% | [3]; at 1.2 µM 4% | [3]; at 3.7 µM 31% | [4]; at 1.2 µM 2% | [4]; at 3.7 µM 17% | [4]; [16] 26% | [4]; at 11.0 µM 43% | [5]; at 1.2 µM 11% | [5]; at 3.7 µM 12% | [5]; [16] 26% | [5]; at 11.0 µM 14% | [5]; at 33.0 µM 14% | [5]; at 50.0 µM 53.7% | [5]; at 100.0 µM 9% | [6]; at 1.2 µM 1% | [6]; at 3.7 µM 10% | [6]; at 11.0 µM 17% | [6]; at 33.0 µM 54% | [7]; [16] 53% | [7]; at 50.0 µM 49.6% | [8]; at 1.2 µM 21% | [8]; at 3.7 µM 23% | [8]; at 11.0 µM 21% | [8]; at 33.0 µM 19% | [8]; at 100.0 µM 18% | [9]; [16] 17% | [9]; at 50.0 µM 66.7% | [10]; at 1.2 µM 6% | [10]; at 3.7 µM 7% | [10]; [16] 2% | [10]; at 11.0 µM 5% | [10]; at 33.0 µM 19% | [10]; at 50.0 µM 44.6% | [10]; at 100.0 µM 3% | [11]; at 1.2 µM 1% | [11]; at 3.7 µM 17% | [11]; at 11.0 µM 58% | [12]; at 1.2 µM 4% | [12]; at 3.7 µM 8% | [12]; at 11.0 µM 23% | [13]; at 1.2 µM 10% | [13]; at 3.7 µM 44% | [14]; [16] 16% | [15]; at 1.2 µM 0% | [15]; at 3.7 µM 10% | [15]; at 11.0 µM 46% | [15]; at 33.0 µM 68%

Reference: PubChem BioAssay (NCI)
